Results filed as inconclusive are left out. Activity calls are given as the source filed them. Unless noted, calls come from the whole dose curve; as a rule, active = well fitted curve in the direction sought with a large enough effect in the repeat runs; inconclusive = weak or mixed curves; inactive = no such curve, though single readings can be large; an effect the other way counts as inactive or inconclusive.
Key:
[1] = qHTS assay to identify aromatase inhibitors - cell viability counter screen (AID 743084);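 note: cells stimulated with testosterone during compound exposure; nearly all actives have a fitted effect of over 55% in size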
[2] = target: Aryl hydrocarbon receptor (Homo sapiens) (UniProt P35869); assay: qHTS assay to identify small molecule that activate the aryl hydrocarbon receptor (AhR) signaling pathway (AID 743085);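 note: HG2L7.5c1 human HepG2 liver cells with stably integrated DRE-driven firefly reporter; series mostly up to about 70 µM; nearly all actives have a fitted effect of over 15% in size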
Procedure, shortened: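 HepG2 cells stably carrying a 20-DRE firefly luciferase reporter (HG2L7.5c1) treated with compound for 24 hr at 37C. Luciferase read by ONE-Glo luminescence, with CellTiter-Fluor viability read first.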

[3] = qHTS assay to identify small molecule that activate the aryl hydrocarbon receptor (AhR) signaling pathway - cell viability counter screen (AID 743086);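 note: HepG2 liver cells carrying the AhR DRE luciferase reporter; series mostly up to about 70 µM; nearly all actives have a fitted effect of over 45% in size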
Procedure, shortened: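 HepG2-AhR-luc (HG2L7.5c1) cells, 4000/well, were preincubated 5 h at 37C, exposed to compound in qHTS format for 24 hr at 37C, then given CellTiter-Fluor for 30 min; viability was read as fluorescence in the reporter wells.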

[4] = qHTS assay to identify small molecule antagonists of the peroxisome proliferator-activated receptor gamma (PPARg) signaling pathway - cell viability counter screen (AID 743194); note: nearly all actives have a fitted effect of over 55% in size
Procedure, shortened: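 PPARg-UAS-bla HEK293H cells were plated, rested 5 h at 37 C, then treated with compounds plus rosiglitazone (50 nM final) for 17 h at 37 C; viability was then read by CellTiter-Glo luminescence after 30 min at room temperature.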

[5] = qHTS assay for small molecule agonists of the antioxidant response element (ARE) signaling pathway (AID 743202; active = well fitted activation curve with a large enough effect in the signal ratio in the repeat runs, not every such curve was filed as active; the % refers to the signal ratio)
Procedure, shortened: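 Read-out: LiveBLAzer B/G FRET substrate fluorescence after 2 h at room temperature, following 16 h compound treatment at 37 C of HepG2 cells carrying an ARE-driven beta-lactamase reporter.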

[6] = qHTS assay for small molecule agonists of the antioxidant response element (ARE) signaling pathway - cell viability counter screen (AID 743203; calls by dose curve; note: nearly all actives have a fitted effect of over 55% in size)
Procedure, shortened: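 CellSensor ARE-bla HepG2 cells, 2,000 per well, rested 5 hrs at 37C/5% CO2, then exposed to compound in DMSO for 16 hrs; viability read as CellTiter-Glo luminescence after 30 min at room temperature, in the reporter wells.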

[7] = qHTS assay for small molecule activators of the heat shock response signaling pathway - cell viability counter screen (AID 743209); note: nearly all actives have a fitted effect of over 50% in size
Procedure, shortened: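 CellSensor HSE-bla HeLa cells, plated overnight at 37 C/5% CO2, were exposed to compounds in DMSO for 5 h at 37 C. Viability was then read in the same wells by CellTiter-Glo luminescence after 30 min at room temperature.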

[8] = qHTS assay for small molecule activators of the heat shock response signaling pathway (AID 743210; active = well fitted activation curve with a large enough effect in the signal ratio in the repeat runs, with a control signal flat, not every such curve was filed as active; the % refers to the signal ratio; note: series mostly up to about 63 µM)
Procedure, shortened: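 HSE-bla HeLa cells (beta-lactamase reporter under heat shock response elements) were exposed to compounds for 5 h at 37 C, then loaded with LiveBLAzer B/G FRET substrate for 2.5 h at room temperature before fluorescence reading.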

[9] = qHTS assay to identify small molecule agonists of the peroxisome proliferator-activated receptor delta (PPARd) signaling pathway - cell viability counter screen (AID 743211); note: nearly all actives have a fitted effect of over 55% in size
Procedure, shortened: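 PPARd-bla HEK293H cells (3000/well) were pre-incubated 5 h at 37 C, then exposed to compound for 17 h at 37 C. After 2 h with LiveBLAzer substrate, CellTiter-Glo was added to the same wells; luminescence read after 30 min at room temperature.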

[10] = qHTS assay to identify small molecule antagonists of the peroxisome proliferator-activated receptor delta (PPARd) signaling pathway - cell viability counter screen (AID 743213); note: nearly all actives have a fitted effect of over 50% in size
Procedure, shortened: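 HEK293H PPARd UAS-bla cells, 5 h pre-incubation, compound + L165041 300 nM final, 17 h 37 C; B/G FRET substrate 2 h RT; then CellTiter-Glo 30 min RT, luminescence.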

[11] = target: Peroxisome proliferator-activated receptor delta (Homo sapiens) (UniProt Q03181); assay: qHTS assay to identify small molecule antagonists of the peroxisome proliferator-activated receptor delta (PPARd) signaling pathway (AID 743215; active = well fitted inhibition curve with a large enough effect in the signal ratio in the repeat runs, not every such curve was filed as active; the % refers to the signal ratio;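 note: cells stimulated with agonist L165041 at 300 nM final during compound exposure; series mostly up to about 62 µM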)
Procedure, shortened: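 PPARd UAS-bla HEK293H cells were pre-incubated 5 h at 37 C, then given test compounds in DMSO plus agonist L165041 (300 nM final). After 17 h at 37 C, beta-lactamase FRET substrate was added; fluorescence read after 2 h at room temperature.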

[12] = target: Bile acid receptor (Homo sapiens) (UniProt Q96RI1); assay: qHTS assay to identify small molecule antagonists of the farnesoid-X-receptor (FXR) signaling pathway (AID 743217; active = well fitted inhibition curve with a large enough effect in the signal ratio in the repeat runs, not every such curve was filed as active; the % refers to the signal ratio)
Procedure, shortened: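 FXR-UAS-bla HEK 293T cells pre-incubated 5 h at 37 °C, then exposed to compounds with chenodeoxycholic acid (50 uM final) for 16 h at 37 °C. Beta-lactamase reporter read by LiveBLAzer B/G FRET substrate fluorescence after 2 h at room temperature.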

[13] = qHTS assay to identify small molecule agonists of the farnesoid-X-receptor (FXR) signaling pathway - cell viability counter screen (AID 743218); note: nearly all actives have a fitted effect of over 45% in size
Procedure, shortened: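 FXR-UAS-bla HEK 293T cells, plated 5 h at 37 C, were exposed to compounds for 16 h at 37 C. CellTiter-Glo was then added to the same wells as the bla readout; luminescence read after 30 min at room temperature.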

[14] = qHTS assay to identify small molecule antagonists of the farnesoid-X-receptor (FXR) signaling pathway - cell viability counter screen (AID 743221; active = well fitted cell-killing curve with a large enough effect in the repeat runs, not every such curve was filed as active; note: nearly all actives have a fitted effect of over 50% in size)
Procedure, shortened: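 GeneBLAzer FXR-UAS-bla HEK 293T cells, compound plus chenodeoxycholic acid (50 uM final), 16 h at 37 C. CellTiter-Glo added to the same wells after the beta-lactamase read; luminescence read after 30 min at room temperature as viability.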

[15] = target: Vitamin D3 receptor (Homo sapiens) (UniProt P11473); assay: qHTS assay to identify small molecule agonists of the vitamin D receptor (VDR) signaling pathway (AID 743222; calls by dose curve)
Procedure, shortened: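 VDR-bla cells were plated 4 h at 37C/5% CO2, then exposed to compounds in DMSO for 16 h. After LiveBLAzer B/G FRET substrate addition and 2 h at room temperature, beta-lactamase reporter fluorescence was read.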

[16] = target: Peroxisome proliferator-activated receptor gamma (Homo sapiens) (UniProt P37231); assay: qHTS assay to identify small molecule antagonists of the peroxisome proliferator-activated receptor gamma (PPARg) signaling pathway (AID 743191; calls by dose curve; note: series mostly up to about 63 µM; nearly all actives have a fitted effect of over 30% in size)
Procedure, shortened: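 GeneBLAzer PPARg UAS-bla HEK293H cells carrying a UAS-driven beta-lactamase reporter were plated at 3000 cells/well, preincubated 5 h at 37C, then given compound for 17 h at 37C; LiveBLAzer B/G FRET substrate was read after 1 h at room temperature.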

[17] = target: Peroxisome proliferator-activated receptor delta (Homo sapiens) (UniProt Q03181); assay: qHTS assay to identify small molecule agonists of the peroxisome proliferator-activated receptor delta (PPARd) signaling pathway (AID 743212; calls by dose curve)
Procedure, shortened: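 GeneBLAzer PPARd UAS-bla HEK293H cells (beta-lactamase reporter under UAS control), plated and rested 5 h at 37 C, then exposed to compounds in DMSO at 37 C; LiveBLAzer B/G FRET substrate added, 2 h room temperature, fluorescence read.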

[18] = target: Vitamin D3 receptor (Homo sapiens) (UniProt P11473); assay: qHTS assay to identify small molecule antagonists of the vitamin D receptor (VDR) signaling pathway (AID 743223; active = well fitted inhibition curve with a large enough effect in the signal ratio in the repeat runs, not every such curve was filed as active; the % refers to the signal ratio)
Procedure, shortened: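 VDR-bla cells were treated with compound plus 3 nM final 1alpha,25-dihydroxyvitamin D3 for 16 h at 37C. Beta-lactamase reporter read by B/G FRET substrate fluorescence after 2 h at room temperature. qHTS format.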

[19] = target: Bile acid receptor (Homo sapiens) (UniProt Q96RI1); assay: qHTS assay to identify small molecule agonists of the farnesoid-X-receptor (FXR) signaling pathway (AID 743220; active = well fitted activation curve with a large enough effect in the signal ratio in the repeat runs, not every such curve was filed as active; the % refers to the signal ratio)
Procedure, shortened: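 Beta-lactamase reporter under UAS control in GeneBLAzer FXR HEK 293T cells (5000/well) measured with LiveBLAzer FRET substrate after 2 h at room temperature. Compound exposure lasted 16 h at 37C.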
% is set by controls: 0 for no effect and ±100 for the full control effect.

Sequence of Vitamin D3 receptor (Homo sapiens) (P11473 whole entry, looked up): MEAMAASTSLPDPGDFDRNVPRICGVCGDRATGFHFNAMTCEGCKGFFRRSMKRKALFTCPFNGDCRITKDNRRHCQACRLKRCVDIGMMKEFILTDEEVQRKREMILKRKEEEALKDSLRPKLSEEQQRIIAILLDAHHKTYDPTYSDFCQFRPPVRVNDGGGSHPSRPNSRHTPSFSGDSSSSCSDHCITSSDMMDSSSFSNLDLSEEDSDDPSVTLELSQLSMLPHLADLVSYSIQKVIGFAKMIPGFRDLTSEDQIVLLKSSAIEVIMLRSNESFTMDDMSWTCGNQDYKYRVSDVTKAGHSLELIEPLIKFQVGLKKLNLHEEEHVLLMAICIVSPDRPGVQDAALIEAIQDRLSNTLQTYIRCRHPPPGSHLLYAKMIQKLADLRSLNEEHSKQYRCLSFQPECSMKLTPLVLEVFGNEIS
Sequence of Peroxisome proliferator-activated receptor delta (Homo sapiens) (Q03181 whole entry, looked up): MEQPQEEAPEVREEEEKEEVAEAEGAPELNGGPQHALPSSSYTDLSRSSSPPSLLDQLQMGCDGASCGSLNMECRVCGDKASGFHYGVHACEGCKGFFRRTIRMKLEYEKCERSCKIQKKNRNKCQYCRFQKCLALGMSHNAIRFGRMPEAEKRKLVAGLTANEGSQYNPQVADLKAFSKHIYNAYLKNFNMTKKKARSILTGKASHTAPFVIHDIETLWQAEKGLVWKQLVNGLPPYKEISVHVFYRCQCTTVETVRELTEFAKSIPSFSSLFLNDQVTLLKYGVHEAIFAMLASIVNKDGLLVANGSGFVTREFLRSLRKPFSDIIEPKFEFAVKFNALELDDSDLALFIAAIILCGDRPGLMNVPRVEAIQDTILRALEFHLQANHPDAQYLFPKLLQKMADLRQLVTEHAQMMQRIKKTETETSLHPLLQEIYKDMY
Sequence of Peroxisome proliferator-activated receptor gamma (Homo sapiens) (P37231 whole entry, looked up): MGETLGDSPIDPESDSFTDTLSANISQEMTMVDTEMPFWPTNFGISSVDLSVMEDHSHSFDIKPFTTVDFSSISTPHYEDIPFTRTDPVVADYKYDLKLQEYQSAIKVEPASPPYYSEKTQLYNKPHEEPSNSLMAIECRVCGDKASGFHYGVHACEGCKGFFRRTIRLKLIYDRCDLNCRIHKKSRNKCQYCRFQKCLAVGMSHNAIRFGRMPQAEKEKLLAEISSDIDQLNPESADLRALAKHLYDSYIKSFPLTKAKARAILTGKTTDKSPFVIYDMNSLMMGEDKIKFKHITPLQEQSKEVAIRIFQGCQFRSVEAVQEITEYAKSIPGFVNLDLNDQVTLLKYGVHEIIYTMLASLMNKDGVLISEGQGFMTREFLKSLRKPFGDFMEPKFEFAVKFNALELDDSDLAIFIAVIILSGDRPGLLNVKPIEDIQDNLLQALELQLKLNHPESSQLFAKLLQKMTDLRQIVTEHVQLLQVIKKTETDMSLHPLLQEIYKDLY
Sequence of Bile acid receptor (Homo sapiens) (Q96RI1 whole entry, looked up): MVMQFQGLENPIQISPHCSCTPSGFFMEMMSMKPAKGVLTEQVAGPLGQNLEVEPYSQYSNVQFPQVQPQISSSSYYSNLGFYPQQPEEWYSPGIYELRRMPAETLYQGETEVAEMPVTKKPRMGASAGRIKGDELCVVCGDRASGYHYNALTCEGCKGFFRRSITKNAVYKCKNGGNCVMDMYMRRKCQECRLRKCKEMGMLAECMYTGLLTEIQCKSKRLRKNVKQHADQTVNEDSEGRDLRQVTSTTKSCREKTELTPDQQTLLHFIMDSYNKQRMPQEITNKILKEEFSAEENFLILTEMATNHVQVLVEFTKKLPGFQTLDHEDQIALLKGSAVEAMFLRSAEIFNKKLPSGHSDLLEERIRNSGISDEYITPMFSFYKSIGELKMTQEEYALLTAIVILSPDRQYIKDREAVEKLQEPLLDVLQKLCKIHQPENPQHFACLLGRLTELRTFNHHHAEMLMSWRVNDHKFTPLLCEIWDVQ
Sequence of Aryl hydrocarbon receptor (Homo sapiens) (P35869 whole entry, looked up): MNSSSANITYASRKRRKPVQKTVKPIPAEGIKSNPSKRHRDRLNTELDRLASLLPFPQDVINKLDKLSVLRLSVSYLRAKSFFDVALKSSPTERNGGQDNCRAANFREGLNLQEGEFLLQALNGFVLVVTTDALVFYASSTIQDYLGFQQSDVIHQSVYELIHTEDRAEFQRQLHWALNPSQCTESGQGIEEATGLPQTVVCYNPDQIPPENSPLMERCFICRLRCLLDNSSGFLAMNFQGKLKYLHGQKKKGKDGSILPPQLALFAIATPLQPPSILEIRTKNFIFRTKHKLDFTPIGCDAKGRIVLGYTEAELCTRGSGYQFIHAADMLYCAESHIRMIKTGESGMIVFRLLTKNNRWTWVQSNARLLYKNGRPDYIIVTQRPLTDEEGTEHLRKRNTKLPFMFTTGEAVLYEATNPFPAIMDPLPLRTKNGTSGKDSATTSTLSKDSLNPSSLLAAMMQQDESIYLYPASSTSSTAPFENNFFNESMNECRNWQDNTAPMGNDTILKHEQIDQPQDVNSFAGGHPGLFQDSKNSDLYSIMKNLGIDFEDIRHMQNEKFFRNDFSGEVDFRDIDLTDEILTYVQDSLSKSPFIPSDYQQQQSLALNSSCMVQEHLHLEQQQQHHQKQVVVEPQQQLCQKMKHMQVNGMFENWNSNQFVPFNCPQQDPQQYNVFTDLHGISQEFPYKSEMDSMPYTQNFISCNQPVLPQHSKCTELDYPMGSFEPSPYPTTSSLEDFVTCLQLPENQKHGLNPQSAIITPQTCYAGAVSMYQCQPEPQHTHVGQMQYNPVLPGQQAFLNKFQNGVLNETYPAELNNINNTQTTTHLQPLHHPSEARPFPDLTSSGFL

CO/N=C(/C(=O)N[C@@H]1C(=O)N2C(C(=O)OCOC(=O)C(C)(C)C)=C(C)CS[C@H]12)c1csc(N)n1
inactive: Potency [1] | Potency [2] | Potency [3] | outcome [4] | Potency [5] | Potency [6] | outcome [7] | outcome [8] | Potency [9] | Potency [10] | Potency [11] | outcome [12] | Potency [13] | Potency [14] | outcome [15]

C1CN(CCOCCN2CCOCC2)CCO1
inactive: Potency [1] | Potency [2] | Potency [3] | Potency [16] | Potency [6] | outcome [7] | outcome [8] | Potency [9] | outcome [17] | Potency [10] | Potency [13] | Potency [14] | outcome [15] | outcome [18]

C[C@](N)(Cc1ccc(O)cc1)C(=O)O
inactive: Potency [1] | Potency [2] | Potency [3] | activity change, negative = cytotoxicity [4] 4.13% [at 5.95 µM] | activation [5] 6.12% [at 8.36 µM] | viability change, negative = cytotoxic [6] -15% [at 8.36 µM] | activity change, negative = cytotoxicity [7] 1.38% [at 5.95 µM] | activation [8] 0.673% [at 5.95 µM] | activity change, negative = cytotoxicity [9] 3.74% [at 5.95 µM] | viability change, negative = cytotoxic [10] 17.6% [at 6.26 µM] | activity change, negative = inhibition [12] 3.49% [at 5.95 µM] | activity change, negative = cytotoxicity [14] -5.83% [at 5.95 µM]

CC(C)OC(=O)c1ccccc1
inactive: Potency [1] | Potency [2] | Potency [3] | outcome [4] | Potency [5] | Potency [6] | outcome [7] | outcome [8] | Potency [9] | outcome [17] | Potency [10] | Potency [13] | Potency [14] | outcome [15]

C[C@H]1C[C@@H](O)CC(C)(C)C1
inactive: Potency [1] | Potency [2] | Potency [3] | outcome [4] | Potency [5] | Potency [6] | outcome [7] | Potency [10] | Potency [11] | outcome [12] | Potency [13] | outcome [19] | Potency [14] | outcome [15] | outcome [18]

CCCc1cc(C(N)=S)ccn1
inactive: Potency [1] | Potency [2] | Potency [3] | Potency [16] | outcome [4] | Potency [6] | outcome [7] | outcome [8] | Potency [9] | Potency [10] | Potency [14]

CCN1CCC[C@H]1CNC(=O)c1c(O)c(Cl)cc(Cl)c1OC
inactive: Potency [1] | Potency [2] | Potency [3] | outcome [4] | Potency [5] | Potency [6] | outcome [7] | outcome [8] | Potency [9] | outcome [17] | Potency [14]

CCN(CC)CCNC(=O)c1cc(S(C)(=O)=O)ccc1OC
inactive: Potency [1] | Potency [2] | Potency [3] | Potency [16] | outcome [4] | Potency [5] | Potency [6] | outcome [8] | Potency [9] | Potency [10] | Potency [11] | Potency [13] | Potency [14]

O=C(O)Cc1ccc(CCNS(=O)(=O)c2ccc(Cl)cc2)cc1
inactive: Potency [1] | Potency [2] | Potency [3] | outcome [4] | Potency [5] | Potency [6] | outcome [8] | Potency [9] | outcome [17] | Potency [10] | Potency [11] | outcome [12] | Potency [13] | outcome [19] | Potency [14]
